# Among all 310,000 compounds or so, about 14,000 (4.5%) showed an effect of 50% or more. Effects have a minus sign here. The entries come from a sample that favours strong results as a whole.
# Target: human ether-à-go-go-related gene (hERG) potassium channel (human, UniProt Q12809)
# Assay: primary screen, population patch clamp on CHO cells stably expressing hERG; higher = less effect of the substance
# 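Further: peak tail current of the secondary pulse compared with the same well before compound.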
# human ether-à-go-go-related gene (hERG) potassium channel, sequence (Q12809 whole entry, looked up): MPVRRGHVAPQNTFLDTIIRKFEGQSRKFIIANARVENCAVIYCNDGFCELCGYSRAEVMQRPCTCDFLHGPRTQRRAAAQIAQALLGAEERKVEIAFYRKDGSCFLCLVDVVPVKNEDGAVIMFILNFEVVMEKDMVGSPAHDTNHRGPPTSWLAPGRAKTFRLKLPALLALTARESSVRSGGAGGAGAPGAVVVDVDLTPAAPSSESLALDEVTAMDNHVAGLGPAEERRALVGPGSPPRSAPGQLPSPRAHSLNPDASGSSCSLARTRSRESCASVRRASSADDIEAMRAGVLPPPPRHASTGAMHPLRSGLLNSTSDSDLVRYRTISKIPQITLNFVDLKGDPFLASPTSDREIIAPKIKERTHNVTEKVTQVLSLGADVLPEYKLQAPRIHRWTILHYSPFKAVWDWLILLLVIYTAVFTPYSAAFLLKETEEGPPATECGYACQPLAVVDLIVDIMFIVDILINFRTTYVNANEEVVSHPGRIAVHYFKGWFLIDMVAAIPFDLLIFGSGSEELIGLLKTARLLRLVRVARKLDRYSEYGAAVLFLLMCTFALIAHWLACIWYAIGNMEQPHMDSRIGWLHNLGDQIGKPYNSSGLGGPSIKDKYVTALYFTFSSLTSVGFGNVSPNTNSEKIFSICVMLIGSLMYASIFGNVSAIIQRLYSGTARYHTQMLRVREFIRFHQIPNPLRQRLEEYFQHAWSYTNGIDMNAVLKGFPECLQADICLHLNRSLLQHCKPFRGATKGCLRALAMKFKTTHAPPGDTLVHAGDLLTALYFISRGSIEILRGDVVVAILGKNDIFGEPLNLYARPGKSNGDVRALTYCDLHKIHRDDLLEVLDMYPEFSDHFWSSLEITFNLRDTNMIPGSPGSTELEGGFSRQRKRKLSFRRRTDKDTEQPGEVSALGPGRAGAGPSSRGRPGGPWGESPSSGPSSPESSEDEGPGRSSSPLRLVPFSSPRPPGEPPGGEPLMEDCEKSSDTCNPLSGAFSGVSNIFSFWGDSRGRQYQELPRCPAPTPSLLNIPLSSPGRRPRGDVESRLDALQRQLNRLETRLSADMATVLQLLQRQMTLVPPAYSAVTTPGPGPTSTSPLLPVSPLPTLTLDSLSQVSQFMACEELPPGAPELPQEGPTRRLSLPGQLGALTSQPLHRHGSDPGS
row,Compound,"hERG current change (%, negative = inhibition) at 10uM [%]"
1,Cc1ccc(S(=O)(=O)NCC(=O)NCC(=O)OC(C(=O)NC(N)=O)C(C)C)cc1C (stereo not drawn),8.86
2,CC(C)(C)c1ccc(C(CC(=O)O)NC(=O)C23CC4CC(CC(C4)C2)C3)cc1 (stereo not drawn),17.7
3,O=C(COc1ccc2ccccc2c1)Nc1ccccc1C(=O)O,26.6
4,CCOC(=O)C1(CCOc2ccccc2)CCN(Cc2cccn2-c2cccnc2)CC1,-51.8
5,O=C(O)C(=O)O.c1ccc(-c2ccccc2OCCCN2CCCCC2)cc1,-74.6
6,CC(=O)Oc1ccc(/C=N/NC(=O)CCSc2ccccc2)cc1,-8.83
7,CS(=O)(=O)O.Cc1cccc2c1Sc1ccc(Cl)cc1CC2N1CCNCC1.O (stereo not drawn),5.75
8,CC(C)c1ccc(/C=C/C(=O)N2CCc3ccccc3C2)cc1,3.46
9,O=[N+]([O-])c1cccc(/C=N/Nc2ncc(Br)cn2)c1,19.6
10,Cc1ccc(C(=O)N2CCN(c3ccc(NC(=O)c4ccc(Br)o4)cc3)CC2)cc1,-68.8
11,O=C(c1ccc2c3c(cccc13)CC2)C1CCCN(Cc2cccnc2)C1 (stereo not drawn),-63.4
12,CN(CC(=O)Nc1ccccc1Cl)C(=O)COC(=O)C1CC1,-2.87
13,O=C(C1=C(O)C(=O)N(c2ncccn2)C1c1ccc(Cl)cc1)c1ccco1 (stereo not drawn),7.37
14,COCCn1c(SCC(=O)N2CC(=O)Nc3ccccc32)nc2ccccc21,-2.29
15,CCCc1cc(C(=O)Nc2ccc(C(=O)OC)cc2)cs1,5.28
16,Cc1c(NC(=O)/C(C#N)=C/c2c(Oc3ccccc3)nc3ccccn3c2=O)c(=O)n(-c2ccccc2)n1C,5.93
17,O=C(CSc1ccc([N+](=O)[O-])cn1)Nc1ccc(N2CCOCC2)c(Cl)c1,-33.2
18,N#Cc1c(-c2ccccc2)c(-c2ccccc2)n(Cc2ccco2)c1NC(=O)c1cccs1,12.6
19,N#Cc1nc(-c2ccc(F)cc2)oc1NCCN1CCOCC1,-0.823
20,COc1ccc(Cl)cc1NC(=O)COC(=O)c1c(-c2ccccc2)noc1C,-2.53
21,CC(C)(C)OC(=O)CNC(=O)c1[nH]cnc1C(=O)Nc1ccc(CNC(=O)OC(C)(C)C)cc1,-0.221
22,CCn1cc(Br)c(C(=O)Nc2ccc(Cl)cc2Cl)n1,7.24
23,CCc1nc2cc(CC(=O)O)ccc2o1,8.35
24,Cc1cc(C)c(S(=O)(=O)c2c(C)cccc2C)c(OCC(C)C)n1,2.76
25,CC(=O)N1CCC(C(=O)N2CCN(S(=O)(=O)c3ccc(F)cc3)CC2)CC1,-1.33
26,CC1CCC(C(C)C)C(OC(=O)Cn2c(-c3ccc(F)cc3)[n+](C)c3ccccc32)C1.[Cl-] (stereo not drawn),-76.3
27,COc1ccc(C2=CC(=O)C[C@H](c3ccc(Cl)cc3)C2)cn1,-12.4

row,Compound,"hERG current change (%, negative = inhibition) at 10uM [%]"
1,N=c1c(C(=O)NCc2ccc3c(c2)OCO3)cc2c(=O)n3ccccc3nc2n1CC1CCCO1 (stereo not drawn),-79.5
2,COCCCNC(=O)Cn1nc(-c2ccccc2OC)ccc1=O,18
3,COc1cc(NC(=O)CN(C)S(=O)(=O)c2ccc(-c3ccc(=O)[nH]n3)s2)cc(OC)c1,-5.53
4,CN1CC(C(=O)c2cccs2)C(c2ccc(Cl)cc2)C1 (stereo not drawn),-49.2
5,COc1ccc(C(=O)COC(=O)Cc2c[nH]c3ccccc23)c(OC)c1,4.87
6,COc1ccc(-c2nc(-c3ccccc3)ncc2S(C)(=O)=O)cc1,13
7,COc1cccc(C(C(=O)NC2CCCC2)N(C(=O)c2ccco2)c2cccc(C(C)=O)c2)c1OC (stereo not drawn),13.9
8,CCCC(=O)Nc1ccccc1N1CCN(C(=O)c2ccccc2)CC1,-46
9,Cc1ccc2c(c1)nnn2C1CCN(CC(=O)c2ccc(Cl)cc2)CC1,-45.9
10,CCN(CC)S(=O)(=O)c1ccc(OC(C)C)nc1,-1.16
11,Clc1c(CSc2nc3ccccc3o2)nc2ccccn12,-20.4
12,CSc1nnc(-c2ccc(Cl)cc2Cl)o1,1.62
13,COc1ccc(-n2c(O)c(C=NCCCn3ccnc3)c(=O)[nH]c2=O)cc1,14.1
14,COc1cc(C=O)ccc1OCCSc1ccc(C)cc1,-3.13
15,COc1ccc(C(=O)NC2CC2)cc1OC1CCN(C(C)CSC)CC1 (stereo not drawn),-75.4
16,CCOC(=O)C1CCN(C(=O)COC(=O)c2ccccc2C(=O)c2ccc(Cl)cc2)CC1,-50.4
17,O=C(COc1ccc(Cl)cc1)N1CCN(Cc2ccc3c(c2)OCO3)CC1,-52.6
18,CN1C2CCC1CC(OC(=O)c1cc(Cl)cc(Cl)c1)C2.Cl (stereo not drawn),-57.4
19,COc1cc(COCC(O)CN2CCN(Cc3ccccc3)CC2)cc(OC)c1OC.Cl (stereo not drawn),-39.1
20,N#Cc1nc(-c2ccccc2)oc1NCCCn1ccnc1,-27.5
21,COc1ccc(-n2c(CNCCc3ccc(C)cc3)nc3ccccc3c2=O)cc1,-32.8
22,CC(OC(=O)c1snc(C(=O)NC2CCCCC2)c1N)C(=O)NC1CCCCC1 (stereo not drawn),-3.99
23,Nc1nonc1C(=O)NCCNc1ccc([N+](=O)[O-])cc1,-21.9
24,CC(C)Cn1c(N)c(C(=O)COC(=O)c2cc(C(F)(F)F)nc3c(C(F)(F)F)cccc23)c(=O)n(C)c1=O,7.27
25,CCC(=O)Nc1cccc(C(=O)/C=C/c2cccs2)c1,-3.34
26,COC(=O)C(C(=O)OC)C(C[N+](=O)[O-])c1ccc(OC)c(OC)c1 (stereo not drawn),-22.7
27,CC(=O)Nc1ccc(NC(=O)c2cc([N+](=O)[O-])cc([N+](=O)[O-])c2)cc1,22.5
